Source: PubChem BioAssay
Lassa entry inh: inhibitors of Lassa virus binding or cell entry; Lassa virus pseudotype entry inhibition, cell reporter; hit rate 1.2% among 300,000; Potency, µM (doses to about 37.9 µM), without a hit: at the top dose activity change, negative = inhibition, hits mostly inhibitors; AID 540256; calls by dose curve; tested in HEK293 cells; further: potency means the concentration at half of the fitted maximal effect; nearly all actives have a fitted effect of over 50% in size
HCV inh: HCV inhibition. Huh7.5.1 HCVcc-Cre infection, luciferase reporter, 44 h. Potency, µM (top dose mostly 41.8 µM), for inactives: at the highest dose activity change, negative = inhibition, most hits filed as inhibitors. hit rate 3.4% among 340,000; active means well fitted inhibition curve with a large enough effect; inconclusive means small, poorly fitted or top-dose-only effect, or another doubt; inactive means no such curve, though single readings can be large or run the other way; further: potency means the concentration at half of the fitted maximal effect
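1,000 cells/well; 4 h culture; + compound; + HCVcc-Cre (~0.5 moi); 44 h; luciferase substrate, RT 15 min; read 15 sec.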
Marburg entry inh: Marburg virus entry inhibition. AID 540276. Potency, µM (titrated, usually from 37.8 µM), for inactives: top-dose activity change, negative = inhibition, actives largely listed as inhibitors. Marburg virus pseudotyped entry inhibition, cell reporter. hit rate 1.8% among 300,000; calls by dose curve; tested in HEK293 cells; further: potency means the concentration at half of the fitted maximal effect
FMDV inh: blocks foot and mouth disease virus; FMDV antiviral cell-based qHTS; Potency, µM (series often up to 57.9 µM), for inactives: at the top dose activity change, negative = inhibition, usual class: inhibitors; hit rate 1.2% among 410,000; AID 1159524; calls by dose curve; tested in HEK293T cells; further: read-out not given here; potency means the concentration at half of the fitted maximal effect; nearly all actives have a fitted effect of over 45% in size
HCMV inh: inhibitors of human cytomegalovirus; HFF cells, HCMV-luciferase reporter, 72 h; stronger effect = lower value; activity change, negative = inhibition, % at 57.5 µM; AID 1259415; hit rate 4.5% among 410,000; in the data active means activity change below about -60%; inconclusive means no clear call, values can overlap the other calls; inactive means above about -39%
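Cell-based, HFFs, 1000 cells/well, 16 h 37C; cpds in DMSO + HCMV-luc, MOI 1 PFU/cell; 72 h 37C; OneGlo luminescence after 5 min RT; norm. to buffer vs Salinomycin 10uM.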
* hit, by the source's call; ? = inconclusive; · = no result shown; [ ] = another dose, or the depositor's remark. An excerpt weighted towards active compounds, which were near 7.9% of everything screened. On the % scale 0 is the no-effect control and ±100 the full control effect.

SMILES	Lassa entry inh	HCV inh	Marburg entry inh	FMDV inh	HCMV inh
CCCS(=O)(=O)N1CCN(Cc2ccc(OCc3ccccc3)c(OC)c2)CC1	-8.1%	10µM*	-29.3%	·	?
CC(C)[C@@H]1Cc2c(C#N)c(N)sc(=S)c2CO1	·	·	0.9%	·	·
O=C(c1ccc(Cl)c(Cl)c1)N1CCN(c2ccccn2)CC1	4.3%	19.6%	?	-20.6%	-15.9
CN(c1ccccc1)S(=O)(=O)c1cccc(NC(=O)CN2C(=O)NC3(CCCC3)C2=O)c1	-7.6%	2.82µM*	-0.6%	-11.7%	-1.1
CCCCC(CC)CNC(=O)c1ccc2c(=O)n(CCOC)c(=O)[nH]c2c1 (stereo not given)	?	·	2.82µM*	?	?
Cc1cccc(C)c1-n1nnnc1C(c1cccs1)N1CCC(n2c(=O)[nH]c3ccccc32)CC1 (stereo not given)	·	·	·	?	-76.8*
CCOC(=O)N1CCN(c2nc(-c3ccco3)cc(C(F)(F)F)n2)CC1	1.7%	?	7.3%	?	-61.7*
CN(C)c1ccc(CNC(=O)c2csc(N3CCN(CCc4ccccc4)C3=O)n2)cc1	·	·	·	·	-1.3
CCCC1O[C@@H]2C[C@H]3[C@@H]4CCC5=CC(=O)C=C[C@]5(C)C4[C@@H](O)C[C@]3(C)[C@]2(C(=O)CO)O1 (stereo not given in full)	·	·	3.16µM*	·	·
CCOC(=O)/C=C/[C@@H](C)NC(=O)C(F)(F)F	·	·	·	·	-21.5
CCSc1ncc(Cl)c(C(=O)Nc2ccc(S(=O)(=O)N(C)c3ccccc3)cc2)n1	?	·	-19.0%[46.1 µM]	-5.5%	-21.5
Cc1ccc(CSCCC(=O)N2CCN(c3cc(C)ccc3C)CC2)cc1	-4.7%[46.1 µM]	·	·	?	-9.6
CN1CCN(CCc2nc3cc(NC(=O)COc4ccccc4)ccc3n2C)CC1	-1.7%	-18.7%	-7.5%	-12.6%	-9.0
CCCCNc1nc(-c2ccccc2)c(C(=O)OCC)cc1C#N	11.2µM*	?	?	-14.6%	-3.2
COCCN(C)c1ccc2c(-c3ccccc3OC)noc2n1	·	·	·	·	31.6
C[C@]12CCC(=O)C=C1C=C[C@@H]1[C@@H]2CC[C@@]2(C)[C@H]1CC[C@@]21CCC(=O)O1	·	-4.8%	·	?	?
Cc1nc2ccccc2n1-c1ccccc1	?	?	-17.1%[46.1 µM]	-32.0%	12.2
O=C(CSc1nc(-c2ccccc2)c(-c2ccccc2)[nH]1)N1CCN(S(=O)(=O)c2ccccc2)CC1	-25.0%	?	?	?	-88.2*
Cn1cnc([N+](=O)[O-])c1NCc1ccccc1	·	6.3%	·	1.4%	-22.3
CCOC(=O)CSC1=NC(=O)/C(=C/c2ccc(Br)cc2)S1	5.4%	6.4%	7.7%[46.1 µM]	25.1µM*	-29.0
COc1cccc(C(=O)Nc2nc(-c3nnn(-c4ccccc4C(F)(F)F)c3C)ns2)c1	14.6%[46.1 µM]	·	·	-10.9%	-76.0*
CCN=C1S/C(=C\c2ccc(O)c(OCC)c2)C(=O)N1CC	13µM*	?	?	-7.5%	-6.3
O=C(Cc1n[nH]c(=O)c2ccccc12)OCc1c(Cl)cccc1Cl	0.631µM*	5.3%	0.517µM*	-1.7%	-67.6*
NC(=O)C1CCCN(C(=O)c2ccc3c(c2)NC(=O)CS3)C1 (stereo not given)	·	21.3%	·	-2.4%	-7.8
CC(=O)Nc1ccc(S(=O)(=O)Nc2ccc(NC(=O)c3ccco3)cc2)cc1	2.4%	3.8%	6.3%	·	-10.6
SMILES	Lassa entry inh	HCV inh	Marburg entry inh	FMDV inh	HCMV inh
Cc1cccc(NC(=O)c2ccc3ccccc3n2)c1C	10µM*	-19.4%	?	8.6%	139.6
O=C(CC1SC(=NCCc2ccccc2)N(/N=C/c2cccs2)C1=O)Nc1ccc(Cl)cc1 (stereo not given)	?	3.0%	-27.1%	2.1%	-29.3
O=C(c1ccc2c(c1)OCCO2)N1CCN(c2ccc(C(F)(F)F)cn2)CC1	·	·	·	?	-60.4*
O=[N+]([O-])c1ccc(SNc2ccccc2)c([N+](=O)[O-])c1	-19.8%[46.1 µM]	-25.4%	?	-13.0%	?
O=C(CN1CCOCC1)Nc1cc(C(F)(F)F)ccc1Cl	2.5%	-27.0%	?	-21.6%	-66.1*
O=C(NNC(=O)c1ccccc1OCc1ccccc1Cl)c1csc(N2CCOCC2)n1	·	10µM*	·	-8.3%	13.4
CCOC(=O)c1c(C)[nH]c(CCC(=O)Nc2ccccc2OCC)c1C	-2.1%[46.1 µM]	·	·	-21.3%	?
Cc1ccc(O)c(NC(=O)CCSc2nc(-c3ccco3)cc(C(F)(F)F)n2)c1	-18.4%[46.1 µM]	·	-2.2%[46.1 µM]	-9.6%	-28.9
